# About 83,000 compounds went through this panel and 20% of them were active in at least one assay; those are over-represented in the sample as a whole.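 Negative percent growth values reflect cell death: -40 means 40% of the cells present at the start died, and -100 means all died.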 Activity calls are given as the source filed them. The calls were made as follows: active = growth percent below 10; inactive = the rest.
# System: HCC-2998 colon
# Assay: NCI-60 one-dose screen, 48 h (100 = growth as untreated, 0 = no growth, -100 = all killed)
# Details: 10 µM
row,Compound,growth
1,CCOc1ccc(Nc2nc3ccccc3nc2Nc2ccc(OCC)cc2)cc1,90.2% (inactive)
2,O=c1cc(-c2ccccc2)oc2cc(OCCCCNCc3ccccc3)cc(O)c12,-96.7% (active)
3,Cc1ccc(C(C)C)cc1NC(=O)c1ccccc1N(C)C,96.7% (inactive)
4,CCCCSc1nc(Nc2ccc(/C(C)=N/NC(N)=S)cc2)c(C#N)c(-c2ccc(F)cc2)n1,66.9% (inactive)
5,O=C(c1ccc(Cl)cc1)C1[C@H](c2ccccc2Br)[C@@H](c2ccccc2)NC12C(=O)Nc1ccccc12 (stereo partly drawn),7.29% (active)
6,CC(=O)c1ccc(NC(=O)NCn2c(=O)[nH]c3ccccc3c2=O)cc1,112% (inactive)
7,[2H]C([2H])([2H])Oc1ccc2ncc(C#Cc3cncc(C(=O)Nc4ccc(CN5CCN(C)CC5)c(C(F)(F)F)c4)c3)n2n1,-84.8% (active)
8,O=C1Nc2cc(Cl)ccc2/C1=C/c1ccc(OCc2ccc(Br)cc2F)cc1,19.5% (inactive)
9,CCCCCCCCCCCCCCCCCCCC(=O)NCCc1c[nH]c2ccc(OC(=O)CCCC(=O)OCCOOCCOOCCOOCCOOCCOOCCOOCCOOCCOOCCOOCCOOCCOOCCOC)cc12,87.8% (inactive)
10,C[C@H]1[C@H](C)CC[C@]2(COC(=O)CCC(=O)NCC#CCN3CCNCC3)CC[C@]3(C)C(=CC[C@@H]4[C@@]5(C)CCCNC(C)(C)[C@@H]5CC[C@]43C)[C@H]12,-41.7% (active)
11,COc1ccc2nc(Cl)c(-c3cc(-c4ccccc4)nc(N)n3)cc2c1,62.6% (inactive)
12,COc1ccc(CN2[C@H](C(=O)NCCCCCCC(=O)NO)Cc3c([nH]c4ccccc34)[C@H]2C2CC2)cc1,-36.7% (active)
13,CN1CCN(c2ccc(Nc3nc(NCCCNC(=O)c4ccccc4)c4sccc4n3)cc2)CC1,83.2% (inactive)
14,C=C1CC[C@H](C(=C)C)[C@H]2C=C(C)C(=O)C3=C(C(=O)[C@@](C)(O)C3)[C@H]12,-84.4% (active)
15,COc1ccc(N(C)c2cc(C#N)nc3ccccc23)cc1N,7.99% (active)
16,COc1ccc(C(C)=C(c2ccc(OCCCN(C)C)cc2)c2ccc(OCCCN(C)C)cc2)cc1,-91.6% (active)
17,CC1(c2ccccc2)NC(=O)N(CC(=O)Nc2ccc(C(=O)/C=C/c3ccc(Cl)cc3)cc2)C1=O (stereo not drawn),-99.1% (active)
18,NC(=Nc1ccc(OCCCCCCCCn2ccnn2)cc1)c1ccccc1,23.8% (inactive)
19,COC[C@@H](CC(C)C)N=C1N/C(=C\c2ccc3ncsc3c2)C(=O)N1C,5.06% (active)

row,Compound,growth
1,O=C(CSc1ccc(-c2ccc(Cl)cc2)nn1)Nc1ccc(Cl)c(C(F)(F)F)c1,69.5% (inactive)
2,Cc1ccc(NC(=O)NCn2c(=O)[nH]c3ccccc3c2=O)cc1,102% (inactive)
3,Cc1cc(C)cc(Oc2cccc(-c3c(C)nnn3C3CCN(CCN(C)C)CC3)n2)c1,0.234% (active)
4,CC(=O)NCC1=C(C)C=C2C(=O)[C@](C)(O)C3(CC3)C(C)=C21,-79.4% (active)
5,O=C(Nc1ccc(OCC(=O)c2ccccc2)cc1)Nc1ccc(Cl)c(C(F)(F)F)c1,28.6% (inactive)
6,CCOC(=O)c1c(CSc2ccccc2)n(C)c2cc(CN(C)C)c(O)c(CN(C)C)c12,12.1% (inactive)
7,Cc1ccc(-c2cc(-c3cc4ccccc4nc3Cl)[nH]c(=O)n2)cc1,-1.29% (active)
8,COc1ccc([C@H]2C(C(=O)c3ccc(Cl)cc3)C3(N[C@@H]2c2ccccc2)C(=O)Nc2ccc(Br)cc23)cc1 (stereo partly drawn),-41% (active)
9,O=C(CS(=O)(=O)c1oc(-c2ccc(Cl)cc2)nc1S(=O)(=O)c1ccc(Cl)cc1)N1CCOCC1,51% (inactive)
10,COc1ccc(C=CC(=O)c2ccc(-n3c(C)nc4c(cnn4-c4ccccc4)c3=O)cc2)cc1,86.8% (inactive)
11,O=C1Nc2ccc(Cl)cc2/C1=C/c1cccc(OCc2ccccc2)c1,50.6% (inactive)
12,CN(C)c1ccc(/C=C/C(=O)c2ccc(NC(=O)CN3C(=O)NC(C)(c4ccccc4)C3=O)cc2)cc1 (stereo not drawn),38.5% (inactive)
13,COc1cccc(C(N)=Nc2ccc(OCCCCCCn3cncn3)cc2)c1,18.5% (inactive)
14,CN1CCN(Cc2ccc(C(=O)Nc3cccc(Nc4ccc5cc(O)ccc5n4)c3)cc2C(F)(F)F)CC1,-97.3% (active)
15,Nc1nnc(-c2c[nH]c3ccc(F)cc23)c(-c2c[nH]c3ncccc23)n1,97.9% (inactive)
16,C/C(=C\CC/C=C(\C)CC/C=C(\C)CC[C@@H](O)C(C)(C)O)CC/C=C(\C)CC[C@@H](O)C(C)(C)O,31.7% (inactive)
17,Cc1ccc(-c2ccc(SCC(=O)Nc3ccc(Cl)c(C(F)(F)F)c3)nn2)cc1,12.9% (inactive)
18,CN1CCN(c2ccc(Nc3nc(NCCCNC(=O)c4ccc(F)cc4)c4sccc4n3)cc2)CC1,66.4% (inactive)
19,C#Cc1ccc(S(=O)(=O)Nc2cccc(-c3csc(NC(C)=O)n3)c2)cc1,91.3% (inactive)

# — PubChem BioAssay (NCI)
